Laboratory results from PubChem BioAssay (Tox21).
Inconclusive results are not listed. Activity calls are given as the source filed them. Unless noted, the call rests on the fitted dose curve; in most records, active means well fitted curve in the direction sought with a large enough effect in the repeat runs; inconclusive means weak or mixed curves; inactive means no such curve, though single readings can be large; an effect the other way counts as inactive or inconclusive.

Legend:
[1] = qHTS assay to identify small molecule antagonists of the glucocorticoid receptor (GR) signaling pathway - cell viability counter screen (AID 720693); further: nearly all actives have a fitted effect of over 55% in size
[2] = qHTS assay for identifying genotoxic compounds that show differential cytotoxicity against isogenic chicken DT40 cell lines with known DNA damage response pathways - wild type cell line (AID 743012); further: nearly all actives have a fitted effect of over 60% in size; further: potency means the concentration at half of the fitted maximal effect
Procedure, shortened: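 Cells (DT40 wild type, 300/well) are treated with DMSO-dissolved compounds after a ~0.5 h pre-incubation and kept 40 h at 37 C/5% CO2. Viability is then measured by CellTiter-Glo luminescence following 30 min at room temperature.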

[3] = qHTS assay for identifying genotoxic compounds that show differential cytotoxicity against isogenic chicken DT40 cell lines with known DNA damage response pathways - Rev3 mutant cell line (AID 743014); further: nearly all actives have a fitted effect of over 55% in size; further: potency means the concentration at half of the fitted maximal effect
[4] = qHTS assay for identifying genotoxic compounds that show differential cytotoxicity against isogenic chicken DT40 cell lines with known DNA damage response pathways - Rad54/Ku70 mutant cell line (AID 743015); further: nearly all actives have a fitted effect of over 60% in size; further: potency means the concentration at half of the fitted maximal effect
[5] = qHTS assay to identify small molecule antagonists of the androgen receptor (AR) signaling pathway - cell viability counter screen (AID 743033; further: nearly all actives have a fitted effect of over 45% in size)
[6] = molecular target: Androgen receptor (Homo sapiens) (UniProt P10275); assay: qHTS assay to identify small molecule antagonists of the androgen receptor (AR) signaling pathway (AID 743035; active means well fitted inhibition curve with a large enough effect in the signal ratio in the repeat runs, not every such curve was filed as active; the % refers to the signal ratio)
Sequence of Androgen receptor (Homo sapiens) (P10275 whole entry, looked up): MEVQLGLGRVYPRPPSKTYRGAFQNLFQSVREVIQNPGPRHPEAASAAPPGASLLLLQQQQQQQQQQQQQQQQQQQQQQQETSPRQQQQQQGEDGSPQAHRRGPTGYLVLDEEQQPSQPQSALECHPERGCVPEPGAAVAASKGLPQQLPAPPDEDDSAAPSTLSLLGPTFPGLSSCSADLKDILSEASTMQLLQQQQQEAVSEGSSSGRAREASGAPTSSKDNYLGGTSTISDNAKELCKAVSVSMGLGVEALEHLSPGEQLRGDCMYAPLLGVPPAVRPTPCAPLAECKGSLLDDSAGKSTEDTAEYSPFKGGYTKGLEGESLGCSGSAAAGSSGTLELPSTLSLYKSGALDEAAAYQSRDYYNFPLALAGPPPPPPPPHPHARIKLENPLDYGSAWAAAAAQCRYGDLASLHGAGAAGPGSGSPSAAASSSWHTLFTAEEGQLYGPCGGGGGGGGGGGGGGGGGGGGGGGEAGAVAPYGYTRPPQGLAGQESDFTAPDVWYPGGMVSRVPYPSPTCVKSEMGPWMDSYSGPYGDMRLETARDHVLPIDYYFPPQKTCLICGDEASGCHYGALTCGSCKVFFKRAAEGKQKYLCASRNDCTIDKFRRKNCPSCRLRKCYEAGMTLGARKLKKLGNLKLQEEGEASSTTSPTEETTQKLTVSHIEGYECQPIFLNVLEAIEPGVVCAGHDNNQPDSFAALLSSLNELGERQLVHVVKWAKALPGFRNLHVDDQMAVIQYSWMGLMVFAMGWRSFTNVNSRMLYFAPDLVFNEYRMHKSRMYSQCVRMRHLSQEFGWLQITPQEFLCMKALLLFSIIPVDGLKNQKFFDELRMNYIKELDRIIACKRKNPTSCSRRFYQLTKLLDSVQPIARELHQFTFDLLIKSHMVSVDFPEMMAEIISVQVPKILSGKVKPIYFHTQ
Procedure, shortened: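 Antagonism is scored as loss of R1881-driven beta-lactamase reporter expression in HEK293 cells carrying the reporter under a UAS element, after 16 h co-treatment at 37C and a 2 h room-temperature FRET substrate read.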

[7] = molecular target: Androgen receptor (Homo sapiens) (UniProt P10275); assay: qHTS assay to identify small molecule agonists of the androgen receptor (AR) signaling pathway (AID 743036; active means well fitted activation curve with a large enough effect in the signal ratio in the repeat runs, with a control signal flat, not every such curve was filed as active; the % refers to the signal ratio)
Procedure, shortened: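 Reporter line: GeneBLAzer AR-UAS-bla-GripTite (HEK293). Steps: plate cells, 4 h rest, add compounds, 16 h at 37C, add LiveBLAzer B/G substrate, 2 h at RT, read fluorescence.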

[8] = molecular target: Androgen receptor (Homo sapiens) (UniProt P10275); assay: qHTS assay to identify small molecule agonists of the androgen receptor (AR) signaling pathway using the MDA cell line (AID 743040; further: nearly all actives have a fitted effect of over 20% in size)
Procedure, shortened: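 MDA-kb2 breast carcinoma cells carrying MMTV-luciferase (responsive to AR and GR), plated 5 h then treated 16 h with compounds at 37C, 0% CO2. Read-out was ONE-Glo luminescence after 30 min at room temperature.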

[9] = qHTS assay to identify small molecule antagonists of the androgen receptor (AR) signaling pathway using the MDA cell line - cell viability counter screen (AID 743041; further: nearly all actives have a fitted effect of over 45% in size; further: potency means the concentration at half of the fitted maximal effect)
Procedure, shortened: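 MDA-kb2 AR-luc cells (MMTV-luciferase, AR/GR responsive) treated with compounds plus R1881 agonist for 16 h at 37C. CellTiter-Fluor added at 15.5 h; fluorescence read after 30 min in the same wells.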

[10] = qHTS assay to identify small molecule antagonists of the thyroid receptor (TR) signaling pathway - cell viability counter screen (AID 743064); further: nearly all actives have a fitted effect of over 50% in size
Procedure, shortened: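 Plate GH3.TRE-Luc cells; incubate 4 h at 37 °C; add compound, then T3 to 1 nM final; incubate 23.5 h; add CellTiter-Fluor; incubate 30 min at 37 °C, 5% CO2; read fluorescence.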
On the % scale 0 is the no-effect control and ±100 the full control effect.

O=S(=O)(O)c1cc(O)c(O)c(S(=O)(=O)O)c1
inactive: outcome [1] | Potency [2] | Potency [3] | Potency [4] | outcome [5] | Potency [6] | outcome [7] | Potency [8] | Potency [9] | Potency [10]

Cc1ccc(C(=O)c2ccccc2)cc1
inactive: outcome [1] | outcome [5] | Potency [6] | outcome [7] | Potency [8] | Potency [9] | Potency [10]
active: Potency [2] 61.1 µM | Potency [3] 54.5 µM | Potency [4] 68.6 µM

NCCCC[C@H](N[C@@H](CCc1ccccc1)C(=O)O)C(=O)N1CCC[C@H]1C(=O)O
inactive: outcome [1] | Potency [2] | Potency [3] | Potency [4] | outcome [5] | Potency [9]

Nc1c2c(nc3c1CCC3)CCCC2
inactive: outcome [1] | Potency [2] | Potency [3] | Potency [4] | outcome [5] | Potency [8] | Potency [9]

CC(C)(C)C(=O)c1ccccc1
inactive: outcome [1] | Potency [2] | Potency [3] | Potency [4] | outcome [5] | Potency [9]

CC1=NN(c2cc(S(=O)(=O)O)ccc2Cl)C(=O)C1N=Nc1ccccc1 (centres undefined)
active: Potency [9] 61.1 µM
inactive: outcome [1] | Potency [2] | Potency [3] | Potency [4] | outcome [5]

COC(=O)Nc1ccc(Cl)c(Cl)c1
inactive: outcome [1] | Potency [2] | Potency [3] | Potency [4] | outcome [5] | outcome [7] | Potency [8] | Potency [9]

CO[C@@]1(NC(=O)CSC[C@@H](N)C(=O)O)C(=O)N2C(C(=O)O)=C(CSc3nnnn3C)CS[C@@H]21
inactive: outcome [1] | Potency [2] | Potency [3] | Potency [4] | outcome [5] | outcome [7] | Potency [8] | Potency [9] | Potency [10]

CC(COc1ccccc1)NN (centres undefined)
inactive: outcome [1] | Potency [2] | Potency [3] | Potency [4] | outcome [5] | Potency [9]

C[C@@H]1CCC[C@H](C)N1
inactive: outcome [1] | Potency [2] | Potency [3] | Potency [4] | outcome [5] | Potency [9]

Clc1cc(Cl)c(Cl)nc1Cl
inactive: outcome [1] | Potency [2] | Potency [3] | Potency [4] | outcome [5] | Potency [9] | Potency [10]

CC(C)(C#N)Nc1nc(Cl)nc(NC2CC2)n1
inactive: outcome [1] | Potency [2] | Potency [3] | Potency [4] | outcome [5] | Potency [9] | Potency [10]

Cc1cc(C)c(N=Nc2c(O)c(S(=O)(=O)O)cc3cc(S(=O)(=O)O)ccc23)cc1C
inactive: viability change, negative = cytotoxic [1] -0.62% [at 7.04 µM] | activity change, negative = cytotoxicity [2] -7.67% [at 8.52 µM] | activity, negative = cytotoxicity [3] 0.342% [at 8.53 µM] | activity change, negative = cytotoxicity [4] 1.01% [at 8.55 µM] | activity change, negative = cytotoxicity [5] -2% [at 7.04 µM] | viability change, negative = cytotoxic [9] -1.15% [at 8.47 µM] | activity change, negative = cytotoxic [10] -15.7% [at 8.44 µM]

CC(C)(C)OC(=O)c1cccc(N)c1
inactive: outcome [1] | Potency [2] | Potency [3] | Potency [4] | outcome [5] | Potency [9] | Potency [10]

CCNS(=O)(=O)c1ccc(C)cc1
inactive: outcome [1] | Potency [2] | Potency [3] | Potency [4] | outcome [5] | Potency [9] | Potency [10]

CC(CC=O)CC(C)(C)C (centres undefined)
inactive: outcome [1] | Potency [2] | Potency [3] | Potency [4] | outcome [5] | Potency [9] | Potency [10]

CO[C@@]1(NC(=O)C(C(=O)O)c2ccc(O)cc2)C(=O)N2C(C(=O)O)=C(CSc3nnnn3C)CO[C@@H]21 (some centres undefined)
inactive: outcome [1] | Potency [2] | Potency [3] | Potency [4] | outcome [5] | Potency [9] | Potency [10]

CCCCCCCCCCCCCCCCCCO
inactive: outcome [1] | Potency [2] | Potency [3] | Potency [4] | outcome [5] | Potency [9] | Potency [10]

CC(C)C(=O)OC(=O)C(C)C
inactive: outcome [1] | Potency [2] | Potency [3] | Potency [4] | outcome [5] | Potency [9] | Potency [10]

CC1(C)[C@@H]2CC[C@@]1(C)[C@H](O)C2
inactive: outcome [1] | Potency [2] | Potency [3] | Potency [4] | outcome [5] | Potency [9] | Potency [10]

CC(C(=O)O)c1cccc(Oc2ccccc2)c1 (centres undefined)
inactive: outcome [1] | Potency [2] | Potency [3] | Potency [4] | outcome [5] | Potency [9] | Potency [10]

CC(C)CCCO
inactive: outcome [1] | Potency [2] | Potency [3] | Potency [4] | outcome [5] | Potency [9] | Potency [10]

CCCc1nn(C)c2c(=O)[nH]c(-c3cc(S(=O)(=O)N4CCN(C)CC4)ccc3OCC)nc12
inactive: outcome [1] | Potency [2] | Potency [3] | Potency [4] | outcome [5] | Potency [9] | Potency [10]

NC(CCC(=O)O)C(=O)O (centres undefined)
inactive: outcome [1] | Potency [2] | Potency [3] | Potency [4] | outcome [5] | Potency [9] | Potency [10]

CC(C)[C@H]1CC[C@@H](C)CC1=O
inactive: outcome [1] | Potency [2] | Potency [3] | Potency [4] | outcome [5] | Potency [9] | Potency [10]

C[N+]1(C)CCCC(OC(=O)C(O)(c2ccccc2)c2ccccc2)C1 (centres undefined)
inactive: outcome [1] | Potency [2] | Potency [3] | Potency [4] | outcome [5] | Potency [9] | Potency [10]

CCCC(C)C(=O)OCC (centres undefined)
inactive: outcome [1] | Potency [2] | Potency [3] | Potency [4] | outcome [5] | Potency [9] | Potency [10]

CC(C)c1ccc2ncccc2c1
inactive: outcome [1] | Potency [2] | Potency [3] | Potency [4] | outcome [5] | Potency [9] | Potency [10]

COc1ccnc(CS(=O)c2nc3cc(OC(F)F)ccc3[nH]2)c1OC (centres undefined)
inactive: outcome [1] | Potency [2] | Potency [3] | Potency [4] | outcome [5] | Potency [9] | Potency [10]

CN(C)C(=O)Oc1cccc([N+](C)(C)C)c1
inactive: outcome [1] | Potency [2] | Potency [3] | Potency [4] | outcome [5] | Potency [9] | Potency [10]
